Structures are written as SMILES. The source made the active and inactive calls.

The first assay can be described thus: FRG1 expression reporter modulators in myotubes – cell-based, C2C12 myotubes, firefly/Renilla luciferase, luminescence, FRG1 inhibition for FSHD, primary screen (AID 1084). As to conditions: FRG1 promoter luciferase, higher = more signal, called active from +8 up or from −8 down.
On to `[N-]=[N+]=Nc1ccccc1[C@@H]1OC(c2ccc(OCCCO)cc2)=N[C@]1(Cc1ccccc1)C(=O)NCC(O)CO` (some centres undefined), for which the z-score is -0.992 (inactive).

Take `COc1ccc([Si](C)(C)[C@@H]2[C@@H](CCn3cc([C@H](O)c4ccccc4)nn3)O[C@]3(C(=O)N(Cc4ccc(N5CCC5=O)cc4)c4ccccc43)[C@H]2C)cc1`: the z-score was -0.96 (inactive).

For `C=CCC(OC(C)=O)[C@@H]1[C@@H](N(Cc2ccc(-c3cccc(C(F)(F)F)c3)o2)C(=O)c2ccc(C)cc2)c2cc(OCCCO)ccc2N1C(=O)c1ccc2ccccc2c1` (some centres undefined), the z-score is 0.0925 (inactive).

`C=CCC(OC(C)=O)[C@@H]1[C@@H](N(Cc2cccc3ccccc23)C(=O)Cc2ccc(F)cc2)c2cc(OCCCO)ccc2N1C(=O)c1ccc2ccccc2n1` (some centres undefined): the z-score is -1.11 (inactive).

As for `C[C@H]1NC(=O)[C@@]23C(=O)N[C@@H](Cc4ccccc4)C2[C@H](C)[C@@]2(C)O[C@H]2C3/C=C/C/C=C\CNC(=O)[C@H](Cc2ccccc2)NC1=O` (some centres undefined), the z-score was 1.8 (inactive).

As for `CCCCCCCCCCC(O)C1C=CC2C(=O)N(C)C(=O)C2N1Nc1ccc([N+](=O)[O-])cc1[N+](=O)[O-]` (centres undefined), the z-score was 0.262 (inactive).

With `NCCCCCCNC(=O)[C@@H]1C[C@@H]2C(=O)N[C@@H](CCCCN)C(=O)N2[C@@H]1c1cccc(OCCO)c1`, the z-score is 3.25 (inactive).

As for `N#Cc1ccc(C(O)C2C=CC3C(=O)N(c4ccccc4)C(=O)C3N2Nc2ccccc2)cc1` (centres undefined), the z-score was -0.627 (inactive).

On to `CC1=C([C@H](O)CCc2ccccc2)[C@H](CO)[C@@H]2C(=O)N(C)C(=O)[C@@H]2C1`, for which the z-score was -0.445 (inactive).

For `CCOC(=O)C1=CC[C@@H](c2cccc(Cl)c2)N(S(=O)(=O)c2ccc(C)cc2)C1`, the z-score is -2.76 (inactive).

For the compound `COCCOC(=O)N1C(=O)[C@@]2(c3cc(C#Cc4ccc(OC)cc4)ccc31)[C@H](C(=O)Nc1nc3ccccc3s1)[C@H]1C(=O)O[C@H](c3ccccc3)[C@H](c3ccccc3)N1[C@@H]2c1ccc(O)cc1`, the z-score was 2.65 (inactive).

Turning to `COc1ccc(C#Cc2ccc3c(c2)[C@]2(C(=O)N3)[C@H](c3ccc(O)cc3)N3[C@H](c4ccccc4)[C@H](c4ccccc4)OC(=O)[C@H]3[C@@H]2C(=O)O)cc1`, the z-score was -0.471 (inactive).

In the case of `CC(C)C[C@@H]1NC(=O)[C@@H]2C[C@H](C(=O)NCCCCCN)[C@H](c3ccc(O)cc3)N2C1=O`, the z-score was -0.375 (inactive).

Turning to `CN1C(=O)C2C=CC(C(O)c3ccc(F)cc3)N(Nc3ccccc3)C2C1=O` (centres undefined), the z-score was -0.604 (inactive).

With `CCC[C@@H]1C[C@@]1(CCC)[C@@H](NC(=O)OCc1ccccc1)c1ccc(-c2ccccc2)cc1`, the z-score was -1.93 (inactive).

For the compound `COc1ccc(NC(=O)O[C@H]2[C@H](OC(=O)Nc3ccccc3)[C@H](OC(=O)Nc3ccccc3)[C@@H](OC)O[C@@H]2CO)cc1`, the z-score was -0.742 (inactive).

Regarding `CC(C)[Si](C#C[Si](C(C)C)(C(C)C)C(C)C)(O[C@H](C)c1cn([C@H](CO)Cc2ccccc2)nn1)C(C)C`, the z-score is -1.06 (inactive).

As to `[N-]=[N+]=NCc1ccccc1[C@@H]1OC(c2ccc(OCCCO)cc2)=N[C@]1(CCS(=O)(=O)c1ccccc1)C(=O)NCC(O)CO` (some centres undefined), the z-score was -0.547 (inactive).

On to `CCC(CC)C(O)C1C=CC2C(=O)N(c3ccccc3)C(=O)C2N1Nc1ccc(C(C)C)cc1` (centres undefined), for which the z-score is -0.963 (inactive).

As to `C=C(C)C1CCC(C(O)C2C=CC3C(=O)N(C)C(=O)C3N2N2CCCCC2)CC1` (centres undefined), the z-score is 1.17 (inactive).

For `O=C1NC(=O)C2C1C=CC(C(O)c1cccc3ccccc13)N2Nc1ccc(Cl)cc1Cl` (centres undefined), the z-score is -0.716 (inactive).

Regarding `C=CCOC(=O)[C@H]1[C@@H]2C(=O)O[C@@H](c3ccccc3)[C@@H](c3ccccc3)N2[C@@H](c2ccc(OCCOC(=O)[C@@H]3C[C@@H]4C(=O)N[C@@H](CCCCN(C)C)C(=O)N4[C@@H]3c3ccc(O)cc3)cc2)[C@]12C(=O)Nc1ccccc12`, the z-score is 0.585 (inactive).

Take `CCOC(=O)C1=CC[C@@H](c2ccccc2C(F)(F)F)N(S(=O)(=O)c2ccc(C)cc2)[C@H]1c1ccc(C#N)cc1`: the z-score was 0.852 (inactive).

For `CCCNC(=O)[C@@H]1c2ccccc2C(=O)N(C(C)C)[C@H]1c1ccc(CO)cc1`, the z-score is -0.273 (inactive).

Another assay in a line: small molecules captured by biotinylated probe aFST – biochemical, small-molecule microarray, fluorescence 635/667, stem cell growth factor project, primary screen (AID 1086).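 Also: score merges 667 nm fluorescence with signal-to-noise of each printed compound spot.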 To be noted: higher = more signal.
Regarding `C=C(/C(=C/C[C@H](OC(C)=O)c1ccccc1OCCO)c1cc(C(=O)OC)ccc1OC)C(C)C`, the composite z-score is -0.36.

In turn, `C[N+](C)(C)CCCC[C@@H]1NC(=O)[C@H]2C[C@@H](C(=O)NCCCCCCN)[C@@H](c3ccc(O)cc3)N2C1=O` came in with a composite z-score of 0.901.

The compound `COc1ccccc1CN1C(=O)c2ccccc2[C@](Cc2ccccc2I)(C(=O)NCC(F)(F)F)[C@@H]1c1ccc(CO)cc1` showed a composite z-score of 1.37.

Take `O=C(NCc1ccccc1)[C@@H]1c2ccccc2C(=O)N(Cc2ccccc2C(F)(F)F)[C@H]1c1ccc(CO)cc1`: the composite z-score was -0.428.

Consider `COC(=O)[C@H](Cc1ccccc1)N1CC(/C=C/C2CC2)=C[C@H]1[C@H](O)Cc1ccccc1`, for which the composite z-score came out at 0.101.

For `CCOC(=O)C1=CC[C@@H](c2ccc(OCc3ccccc3)c(OC)c2)N(S(=O)(=O)c2ccc(C)cc2)[C@H]1c1ccc(SC)cc1`, the composite z-score amounted to 1.67.

In turn, `COc1cccc(/C=C/C=O)c1` had a composite z-score of 0.375.

Compound `CC(=O)NCCCC[C@@H]1NC(=O)[C@H]2C[C@@H](C(=O)NCCCC[N+](C)(C)C)[C@@H](c3cccc(OCCO)c3)N2C1=O` showed a composite z-score of 0.593.

As for `O=C1C2C=CC(C(O)c3ccccc3)N(Nc3ccccc3F)C2C(=O)N1c1ccccc1` (centres undefined), the composite z-score came to 0.444.

Consider `CCOC(=O)C[C@H]1[C@H](OC(=O)c2ccccc2-c2ccccc2)[C@@H](NC(=O)c2ccc(-c3ccccc3)cc2)c2cc(OCCCO)ccc2N1C(=O)c1ccc2ccccc2n1`, for which the composite z-score amounted to 0.211.

For the compound `CO[C@]12C=C(Br)[C@@H](C[C@@H]1c1cccc(C)c1)[C@@]1(CO1)C2=O`, the composite z-score is -0.221.

For the compound `[N-]=[N+]=Nc1ccccc1[C@@H]1OC(c2ccc(OCCCO)cc2)=N[C@]1(Cc1ccccc1)C(=O)NCC(O)CO` (some centres undefined), the composite z-score was determined as 1.25.

Take `COc1ccc([Si](C)(C)[C@@H]2[C@@H](CCn3cc([C@H](O)c4ccccc4)nn3)O[C@]3(C(=O)N(Cc4ccc(N5CCC5=O)cc4)c4ccccc43)[C@H]2C)cc1`: the composite z-score was -0.201.

`C=CCC(OC(C)=O)[C@@H]1[C@@H](N(Cc2ccc(-c3cccc(C(F)(F)F)c3)o2)C(=O)c2ccc(C)cc2)c2cc(OCCCO)ccc2N1C(=O)c1ccc2ccccc2c1` (some centres undefined) gave a composite z-score of 0.0494.

On to `C=CCC(OC(C)=O)[C@@H]1[C@@H](N(Cc2cccc3ccccc23)C(=O)Cc2ccc(F)cc2)c2cc(OCCCO)ccc2N1C(=O)c1ccc2ccccc2n1` (some centres undefined), for which the composite z-score turned out to be 0.382.

With `C[C@H]1NC(=O)[C@@]23C(=O)N[C@@H](Cc4ccccc4)C2[C@H](C)[C@@]2(C)O[C@H]2C3/C=C/C/C=C\CNC(=O)[C@H](Cc2ccccc2)NC1=O` (some centres undefined), the composite z-score is -0.107.

In the case of `CCCCCCCCCCC(O)C1C=CC2C(=O)N(C)C(=O)C2N1Nc1ccc([N+](=O)[O-])cc1[N+](=O)[O-]` (centres undefined), the composite z-score came to 0.839.

Turning to `NCCCCCCNC(=O)[C@@H]1C[C@@H]2C(=O)N[C@@H](CCCCN)C(=O)N2[C@@H]1c1cccc(OCCO)c1`, the composite z-score was -0.175.

With `N#Cc1ccc(C(O)C2C=CC3C(=O)N(c4ccccc4)C(=O)C3N2Nc2ccccc2)cc1` (centres undefined), the composite z-score was 0.833.

Regarding `CC1=C([C@H](O)CCc2ccccc2)[C@H](CO)[C@@H]2C(=O)N(C)C(=O)[C@@H]2C1`, the composite z-score stood at 0.0014.

In turn, `CCOC(=O)C1=CC[C@@H](c2cccc(Cl)c2)N(S(=O)(=O)c2ccc(C)cc2)C1` returned a composite z-score of 0.329.

`COCCOC(=O)N1C(=O)[C@@]2(c3cc(C#Cc4ccc(OC)cc4)ccc31)[C@H](C(=O)Nc1nc3ccccc3s1)[C@H]1C(=O)O[C@H](c3ccccc3)[C@H](c3ccccc3)N1[C@@H]2c1ccc(O)cc1` returned a composite z-score of 0.286.

In the case of `COc1ccc(C#Cc2ccc3c(c2)[C@]2(C(=O)N3)[C@H](c3ccc(O)cc3)N3[C@H](c4ccccc4)[C@H](c4ccccc4)OC(=O)[C@H]3[C@@H]2C(=O)O)cc1`, the composite z-score was -0.541.

Compound `CC(C)C[C@@H]1NC(=O)[C@@H]2C[C@H](C(=O)NCCCCCN)[C@H](c3ccc(O)cc3)N2C1=O` registered a composite z-score of 0.371.

Consider `CN1C(=O)C2C=CC(C(O)c3ccc(F)cc3)N(Nc3ccccc3)C2C1=O` (centres undefined), for which the composite z-score was 0.862.

For the compound `CCC[C@@H]1C[C@@]1(CCC)[C@@H](NC(=O)OCc1ccccc1)c1ccc(-c2ccccc2)cc1`, the composite z-score was -0.294.

As for `COc1ccc(NC(=O)O[C@H]2[C@H](OC(=O)Nc3ccccc3)[C@H](OC(=O)Nc3ccccc3)[C@@H](OC)O[C@@H]2CO)cc1`, the composite z-score came to 0.803.

On to `CC(C)[Si](C#C[Si](C(C)C)(C(C)C)C(C)C)(O[C@H](C)c1cn([C@H](CO)Cc2ccccc2)nn1)C(C)C`, for which the composite z-score came to 0.513.

Turning to `[N-]=[N+]=NCc1ccccc1[C@@H]1OC(c2ccc(OCCCO)cc2)=N[C@]1(CCS(=O)(=O)c1ccccc1)C(=O)NCC(O)CO` (some centres undefined), the composite z-score came to 0.923.

As for `CCC(CC)C(O)C1C=CC2C(=O)N(c3ccccc3)C(=O)C2N1Nc1ccc(C(C)C)cc1` (centres undefined), the composite z-score is 1.21.

In turn, `C=C(C)C1CCC(C(O)C2C=CC3C(=O)N(C)C(=O)C3N2N2CCCCC2)CC1` (centres undefined) yielded a composite z-score of 1.23.

In turn, `O=C1NC(=O)C2C1C=CC(C(O)c1cccc3ccccc13)N2Nc1ccc(Cl)cc1Cl` (centres undefined) returned a composite z-score of 1.34.

Consider `C=CCOC(=O)[C@H]1[C@@H]2C(=O)O[C@@H](c3ccccc3)[C@@H](c3ccccc3)N2[C@@H](c2ccc(OCCOC(=O)[C@@H]3C[C@@H]4C(=O)N[C@@H](CCCCN(C)C)C(=O)N4[C@@H]3c3ccc(O)cc3)cc2)[C@]12C(=O)Nc1ccccc12`, for which the composite z-score was determined as 0.29.

`CCOC(=O)C1=CC[C@@H](c2ccccc2C(F)(F)F)N(S(=O)(=O)c2ccc(C)cc2)[C@H]1c1ccc(C#N)cc1` showed a composite z-score of 1.11.

The compound `CCCNC(=O)[C@@H]1c2ccccc2C(=O)N(C(C)C)[C@H]1c1ccc(CO)cc1` had a composite z-score of 0.103.
